Period change and inhibition data for five compounds are collected here from PubChem BioAssay.

As a reminder, the inhibition is the change of the read-out against control, counted positive when it falls.

Assay [1] can be described thus: compounds altering circadian rhythm period length – cell-based, LOPAC library, luminescence reporter (AID 2774; call rule not given here;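 also: values are relative to mean of DMSO wells on each plate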). The note with it: circadian reporter cells, at 7 µM, actives lie on both sides.
The nature of assay [2]: growth inhibition, single agent or in combination, cell-based, chromothripsis tumors, cisplatin or BGB combos (AID 1671449).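 Also: cells exposed for 96 hours; 0% = vehicle DMSO and 100% = killing by high DMSO.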 The note with it: LFS_MB_P medulloblastoma cells.
Assay [3] is described as follows: growth inhibition, single agent and combos, cell-based, chromothripsis tumors, cisplatin or BGB combos (AID 1671450).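 Also: cells exposed to compound for four days; 0% = vehicle DMSO and 100% = cell killing by high DMSO.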 The note with it: HDN33 neuroblastoma cells, stronger effect = higher value.
A short description of assay [4]: growth inhibition, single agents and combos, ICB984, cell-based, cisplatin or BGB combos, synergistic combos for chromothripsis tumors (AID 1671451; call rule not given here;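 also: cells exposed for 96 hours before readout; 0% = vehicle DMSO and 100% = killing by high DMSO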). The note with it: ICB984 medulloblastoma cells, drug combinations, stronger effect = higher value.
Assay [5] in a line: growth inhibition, single agents and combos, LFS_MB_1R, cell-based, cisplatin or BGB combos, synergistic combos for chromothripsis tumors (AID 1671452).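 Also: cells exposed for 96 hours before readout.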 The note with it: LFS_MB_1R medulloblastoma cells, stronger effect = higher value.
A short description of assay [6]: growth inhibition, single agents and combos, HTB85, cell-based, BGB or cisplatin IC20 combos, synergistic combos for chromothripsis tumors (AID 1671453).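 Also: cells exposed for 96 hours before readout; 0% = vehicle DMSO and 100% = high DMSO killing control.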 The note with it: HTB85 osteosarcoma cells, drug combinations, stronger effect = higher value.
A short description of assay [7]: growth inhibition, single agents and combos, CRL2098, cell-based, BGB or cisplatin IC20 combos, synergistic combos for chromothripsis tumors (AID 1671454).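 Also: cells exposed for 96 h before readout; 0% = vehicle DMSO and 100% = killing by high DMSO.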 The note with it: CRL2098 osteosarcoma cells, drug combinations, stronger effect = higher value.
Assay [8] can be described thus: growth inhibition, single agents and combos, HD-MB03, cell-based, BGB or cisplatin IC20 combos, synergistic combos for chromothripsis tumors (AID 1671455; in the data active = inhibition above about 83%;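 also: 0% = vehicle DMSO and 100% = high DMSO as cytotoxic control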). The note with it: HD-MB03 medulloblastoma cells, stronger effect = higher value.
Assay [9] in a line: growth inhibition, single agents and combos, UWB1.289, cell-based, BGB or cisplatin combos, synergistic combos for chromothripsis tumors (AID 1671456).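 Also: cells exposed to compound for four days; 0% = vehicle DMSO and 100% = killing by high DMSO.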 The note with it: UWB1.289 ovarian carcinoma cells, stronger effect = higher value.
A short description of assay [10]: growth inhibition, single agents and combos, LFS_MB_2R, cell-based, cisplatin combos, synergistic combos for chromothripsis tumors (AID 1671457).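 Also: cells exposed to compound for four days before readout.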 The note with it: LFS_MB_2R medulloblastoma cells, stronger effect = higher value.
A short description of assay [11]: growth inhibition, MDA-MB-436, cell-based, BGB or cisplatin combos, synergistic combos for chromothripsis tumors (AID 1671458; call rule not given here;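 also: cells exposed for 96 hours; 0% = vehicle DMSO and 100% = killing by high DMSO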). The note with it: MDA-MB-436 breast carcinoma growth inhibition, drug combinations, stronger effect = higher value.
Assay [12] is described as follows: UWB1.289_BRCA1 ovarian cancer growth, cell-based, BGB or cisplatin combinations (AID 1671459). The note with it: UWB1.289 BRCA1 ovarian carcinoma, drug combinations, stronger effect = higher value.
Assay [13] in a line: drug combination toxicity in non-malignant astrocytes – cell-based, BGB or cisplatin IC20 combos, cytotoxicity control for chromothriptic childhood tumor combination screen (AID 1671460).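 Also: cells exposed to compounds for 96 hours before viability readout; 0% = vehicle and 100% = killing control.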 The note with it: Human astrocytes, viability inhibition, drug combinations, at 0.5 µM, stronger effect = higher value.
Assay [14] in a line: BT084 cell growth, single and combined drugs, ICGC_MB145, cisplatin and BGB IC40 combos (AID 1671461).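 Also: cells exposed to drugs for 96 hours; 0% = vehicle DMSO and 100% = high DMSO full killing control.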 The note with it: BT084 medulloblastoma cells, drug combinations, stronger effect = higher value.
Assay [15] can be described thus: RCMB18 cell growth, single agent and combined, cisplatin and BGB IC40 combos (AID 1671462).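 Also: cells exposed to compound for four days.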 The note with it: RCMB18 medulloblastoma cells, stronger effect = higher value.
Assay [16] in a line: CRL1545 cell growth, single agent and combined, cisplatin and BGB IC20 combos (AID 1671464).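 Also: cells exposed to compound for 96 hours before readout; 0% = vehicle DMSO and 100% = high DMSO killing control.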 The note with it: CRL1545 osteosarcoma cells, stronger effect = higher value.
[17] abbreviates: measured here: combination with BGB IC40, at 0.05 µM.
Where [18] appears, read: measured here: with BGB IC20 combination, at 0.5 µM.
The mark [19] stands for this setting: measured here: with cisplatin IC20 combination, at 0.5 µM.
Setting [20] is: measured here: combination with cisplatin, at 0.5 µM.
The mark [21] stands for this setting: measured here: combination with cisplatin, at 5 µM.

Several values for one entry are separate records, joined by “and”; a condition that tells them apart may be missing. Equal values may be shown once. Activity calls are given as the source filed them. Rule as the data show it, unless noted: active = inhibition above about 80%; inactive = the rest.

Turning to `C=CCN1CCC2(C)c3cc(O)ccc3CC1[C@@H]2C` (some centres not stated), the period change in [1] was -0.025 h (inactive).

As to `CN1CCC23CCCC[C@H]2C1Cc1ccc(O)cc13` (some centres not stated), the period change in [1] is -0.06 h (inactive).

Take `COc1ccc2[nH]cc(CCN(C)C)c2c1`: the period change in assay [1] is 0.045 h (inactive).

As to `CCN(CC)C(=O)N[C@@H]1C=C2c3cccc4[nH]cc(c34)C[C@H]2N(C)C1`, the period change in [1] is 0.415 h (inactive).

Regarding `Cc1c(N)nc(C(CC(N)=O)NCC(N)C(N)=O)nc1C(=O)NC(C(=O)NC(C)C(O)C(C)C(=O)NC(C(=O)NCCc1nc(-c2nc(C(=O)NCCC[S+](C)C)cs2)cs1)C(C)O)C(O[C@@H]1O[C@@H](CO)[C@@H](O)[C@H](O)[C@@H]1O[C@H]1O[C@H](CO)[C@@H](O)[C@H](OC(N)=O)[C@@H]1O)c1cnc[nH]1` (some centres not stated), the inhibition in assay [2] (at 0.5 µM, stronger effect = higher value) was -26.9% (inactive) and -11.5% (inactive); in assay [2] (measured here: combination with BGB IC20, at 0.005 µM), 28.9% and -33.7%; in [2] (measured here: combination with BGB IC40, at 0.005 µM), -4.08% and -32.1%; in assay [2] (setting [17]), 1.25% and -43.8%; in [2] (measured here: combination with cisplatin, at 0.5 µM, stronger effect = higher value) it was -37.7% and -28%; in assay [2] (measured here: combination with cisplatin, at 5 µM, stronger effect = higher value), -0.936% and -58.3%. Further, the inhibition was 94.9% and 96.7% in [3] (BGB combo, at 5 µM); 56.2% (inactive) and 63.6% (inactive) in [3] (at 0.5 µM); 90% and 97.3% in assay [3] (cisplatin combo, at 5 µM); 57.4% and 65.6% in [3] (setting [18]); 46.8% and 53.3% in assay [3] (setting [19]); 95% and 97.6% in [3] (single agent, at 5 µM). The inhibition is 15.2% and 12.8% in assay [4] (BGB IC20 combo, at 0.005 µM); -5.04% and -17.2% in [4] (BGB IC40 combo, at 0.005 µM); 2.59% and -11.2% in assay [4] (BGB IC40 combo, at 0.05 µM); -18.3% (inactive) and -34.3% (inactive) in assay [4] (at 0.5 µM); -0.135% and -15.2% in [4] (cisplatin combo, at 0.05 µM); -22.6% and -41.3% in [4] (cisplatin combo, at 0.5 µM). Moreover, the inhibition is -35.8% and -29.6% in [4] (cisplatin combo, at 5 µM); -30.1% and -12.5% in assay [4] (measured here: 5 uM single agent, at 5 µM); -1.28% (inactive) and 4.59% (inactive) in assay [5] (at 0.5 µM); -22.4% and 5.32% in assay [5] (setting [17]); 19.1% and 22.6% in [5] (setting [20]); 2.08% and 20.3% in assay [5] (setting [21]). The inhibition in assay [6] (at 0.5 µM) is 23% (inactive) and 30.3% (inactive); in assay [6] (measured here: with BGB IC20, at 0.5 µM), 21.6% and 26.9%; in assay [6] (measured here: with BGB IC20, at 5 µM) it was 61.8% and 92.6%; in assay [6] (measured here: with cisplatin IC20, at 0.5 µM) it was 14.2% and 23.1%; in assay [6] (measured here: with cisplatin IC20, at 5 µM), 54.6% and 74.3%; in assay [6] (single agent, at 5 µM), 73.7% and 82.2%. The inhibition is 33.9% (inactive) and 38.3% (inactive) in [7] (at 0.5 µM); 21% and 37.5% in assay [7] (measured here: combination with BGB at IC20, at 0.5 µM); 31% and 27.7% in assay [7] (measured here: combination with cisplatin at IC20, at 0.5 µM); 48.5% (inactive) and 64.8% (inactive) in assay [8] (at 0.5 µM); 54.2% and 75.3% in assay [8] (measured here: combo with BGB at IC20, at 0.5 µM); 40% and 68.2% in [8] (measured here: combo with cisplatin at IC20, at 0.5 µM). In addition, the inhibition in [9] (at 0.5 µM) was 22.8% (inactive) and 41.7% (inactive); in [9] (measured here: inhibition with BGB combination, at 0.05 µM), 12.4% and -1.23%; in assay [9] (measured here: inhibition with cisplatin combination, at 0.05 µM), 12.6% and 30.8%; in [10] (at 0.5 µM), -1.61% (inactive) and -19.6% (inactive); in assay [10] (setting [20]), 1.34% and -24.5%; in assay [10] (setting [21]), -27.5% and -11.4%. The inhibition in assay [11] (at 0.5 µM) was 15.9% (inactive) and 17.6% (inactive); in assay [11] (measured here: BGB combination, at 0.5 µM) it was 8.64% and 0.685%; in assay [11] (measured here: BGB combination, at 5 µM), 29.8% and 10.1%; in assay [11] (measured here: cisplatin combination, at 0.5 µM), 17.1% and 11.9%; in [11] (measured here: cisplatin combination, at 5 µM), 42.7% and 28.7%; in assay [12] (BGB combination, concentration series, at 5 µM) it was 33.2% and 41.4%. In addition, the inhibition is 17% (inactive) and 31.1% (inactive) in assay [12] (at 0.5 µM); 31.9% and 22.9% in [12] (cisplatin combination, concentration series, at 5 µM); 35.7% (inactive) and 41.9% (inactive) in assay [13]; 41.1% and 49.2% in assay [13] (measured here: combo with BGB IC20); 9.83% and 15.3% in assay [13] (measured here: combo with cisplatin IC20); -4.03% (inactive) and -7.21% (inactive) in assay [14] (at 0.5 µM). The inhibition is -3.29% and -12.5% in [14] (cisplatin combination, at 0.5 µM); 4.08% and 10.3% in assay [14] (cisplatin combination, at 5 µM); -1.66% and -25.1% in [14] (measured here: BGB IC40 combination 0.05 uM, at 0.05 µM); -12.7% and -10.7% in assay [14] (single agent, at 5 µM); 32.3% (inactive) and -22.9% (inactive) in assay [15] (at 0.5 µM); 15.5% and 7.73% in assay [15] (cisplatin combo, at 5 µM). Besides, the inhibition in assay [15] (measured here: BGB IC40 combination, at 0.05 µM) was -15.7% and -30.1%; in assay [15] (setting [20]) it was 27.9% and 2.02%; in [15] (single agent, at 5 µM), -20% and -46.7%; in assay [16] (at 0.5 µM) it was 32% (inactive) and 45.1% (inactive); in assay [16] (setting [18]), 25.4% and 41.5%; in assay [16] (setting [19]) it was 33.8% and 46%. The inhibition in assay [16] (single agent, at 0.05 µM) was 23% and 12.8%; in assay [16] (single agent, at 5 µM) it was 88.5% and 95.5%.
